Screen size: about 360,000 compounds; about 9,100 (2.5%) were called active. Roughly 4% stayed inconclusive and do not appear here. For the sample, actives were picked, then their nearest neighbours and some compounds at random. A number with no mark means an inactive call. Rule as the data show it: active = max response below about -50%; inconclusive = no clear call, values can overlap the other calls; inactive = above that.
% is scaled to controls: 0 for no effect and ±100 for the full control effect.

D(3) dopamine receptor (Homo sapiens), sequence (P35462 whole entry, looked up): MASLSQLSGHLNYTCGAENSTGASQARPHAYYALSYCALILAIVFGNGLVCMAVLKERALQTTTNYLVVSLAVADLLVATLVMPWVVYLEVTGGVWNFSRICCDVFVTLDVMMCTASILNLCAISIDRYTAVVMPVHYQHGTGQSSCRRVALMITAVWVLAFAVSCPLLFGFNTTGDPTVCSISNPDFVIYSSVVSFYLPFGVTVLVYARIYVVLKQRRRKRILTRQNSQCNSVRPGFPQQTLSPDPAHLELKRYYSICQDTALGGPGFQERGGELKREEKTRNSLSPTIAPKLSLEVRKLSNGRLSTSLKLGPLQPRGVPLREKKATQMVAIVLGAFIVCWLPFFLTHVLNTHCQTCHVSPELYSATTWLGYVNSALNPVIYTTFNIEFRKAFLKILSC

In this experiment the target is D(3) dopamine receptor (Homo sapiens) (UniProt P35462). The experiment is described as follows: qHTS of D3 Dopamine Receptor Antagonist: qHTS. The following applies: D3R cells, DiscoveRx beta-arrestin luminescence, antagonist mode; hits give low values. The procedure, abridged:
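Cells expressing the human receptor were seeded at 1500 cells/well, incubated overnight at 37 degrees C in 5% CO2, then exposed to library compounds with dopamine controls for 90 minutes at 37 degrees C before luminescent detection.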
In the case of `CC(=O)c1cccc(-c2cnc3c(NC=O)cc(-c4ccc(N5CCN(C)CC5)cc4)cn23)c1`, the max response, negative = inhibition is 13.5%. `Cc1ccc(-c2nnc(SCC(=O)N/N=C/c3cccs3)n2-c2ccc(C)cc2)cc1`: the max response, negative = inhibition was 11.6%.

Turning to `Nc1nc(CSc2nnnn2-c2ccccc2)nc(Nc2ccccc2)n1`, the max response, negative = inhibition was 16%. Then `Cc1[nH]c2ccccc2c1C(=O)CN1CC(C)CC(C)C1` (stereo not given), with -3.3%. Next, `CCOC(=O)C1=CC[C@@H](c2ccccc2)N(S(=O)(=O)c2ccc(C)cc2)[C@H]1c1ccc(CC)cc1`: 4.64%; `CNC[C@H]1OCc2cnnn2CCCC(=O)N([C@H](C)CO)C[C@@H]1C`: 11.4%.

Turning to `Cc1ccc(C(=O)NC(=S)Nc2ccc3[nH]c(=O)[nH]c3c2)cc1C`, the max response, negative = inhibition is -9.59%. For `CCOc1ccc(CCN2C(=S)N([C@@H](CC(C)C)CN3CCC[C@@H]3CN3C(=S)NC[C@@H]3Cc3ccc(O)cc3)C[C@@H]2CC(C)C)cc1`, the max response, negative = inhibition is 21.8%. On to `CC1CSc2nnc(CCc3ccccc3)n21` (stereo not given), for which the max response, negative = inhibition was -21.1%.

Regarding `Cc1cc(C(=O)N2CCCC2(C)C(=O)O)c(C)o1` (stereo not given), the max response, negative = inhibition is 16.6%. Next, `Cc1ccc(NC(=O)CN2CCc3ccccc3C2)cc1`: -84.2% (active); `O=C(N/N=C/c1ccoc1)c1ccc(Cl)cc1Cl`: 9.92%. Then `CCCc1c(-c2ccccc2F)ncn1Cc1ccccc1OC`, with 2.92%. Then `Cc1nc2ccc(C(=O)N/N=C/c3ccc(O)cc3)cc2[nH]1`, with -78.1% (active). Consider `COc1ccc(C(C(=O)Nc2c(C)cccc2C)N2CCN(c3ccc(C)cc3)CC2)cc1` (stereo not given), for which the max response, negative = inhibition was 11.5%.

For `COc1ccc(S(=O)(=O)N[C@@H]2C=C[C@@H](CC(=O)N3CCc4ccccc4C3)O[C@@H]2CO)cc1`, the max response, negative = inhibition is -0.0851%. `O=[N+]([O-])c1ccccc1S(=O)(=O)Nc1cccc2cccnc12`: the max response, negative = inhibition is -72% (active). Then `COc1ccc(NC(=O)C2(C)Cc3c(-c4ccc(C(N)=O)cc4)ccnc3O2)cc1` (stereo not given), with -3.64%; and `CCC(=O)c1ccc(OCC(O)CN2CC(C)OC(C)C2)cc1` (stereo not given), with -54.2% (active); and `COc1ccc(OC)c(C(=O)NC2CCCc3c2cnn3-c2cc(C)cc(C)c2)c1` (stereo not given), with 57.4%. In the case of `COc1ccc(OC)c(C(O)c2ncc(-c3cccc(C(F)(F)F)c3)[nH]2)c1` (stereo not given), the max response, negative = inhibition was -26%. Take `Cc1cc(C)nc(S/C=C/C(=O)c2ccccc2)n1`: the max response, negative = inhibition is -62.5% (active).

`O=C(c1ccco1)N1CCN(CCOc2ccccc2)CC1`: the max response, negative = inhibition is -16.8%. Then `O=C(CCn1c(=O)[nH]c2ccccc2c1=O)NCCCN1CCN(c2cccc(Cl)c2)CC1`, with -71.4% (active); and `CCOc1ccc(CN2CCN(CCCc3ccccc3)C(CCO)C2)cc1` (stereo not given), with -25.6%.

The record behind these values is PubChem BioAssay AID652054 (National Center for Advancing Translational Sciences (NCATS), 2013).
